Compound activity as filed in PubChem BioAssay.
Mdm2-MdmX inh = inhibitors of human Mdm2-MdmX association, primary screen, cell-based, luminescence, split luciferase, SaOS-2, uHTS | SaOS-2 split-luciferase Mdm2/MdmX complementation | inhibition, % at 8 µM | 330,000 compounds, 3% hits | AID 485346, 2010;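 active means inhibition of at least 50% at 8 µM in the primary screen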
Target sequence (O15151 whole entry, looked up): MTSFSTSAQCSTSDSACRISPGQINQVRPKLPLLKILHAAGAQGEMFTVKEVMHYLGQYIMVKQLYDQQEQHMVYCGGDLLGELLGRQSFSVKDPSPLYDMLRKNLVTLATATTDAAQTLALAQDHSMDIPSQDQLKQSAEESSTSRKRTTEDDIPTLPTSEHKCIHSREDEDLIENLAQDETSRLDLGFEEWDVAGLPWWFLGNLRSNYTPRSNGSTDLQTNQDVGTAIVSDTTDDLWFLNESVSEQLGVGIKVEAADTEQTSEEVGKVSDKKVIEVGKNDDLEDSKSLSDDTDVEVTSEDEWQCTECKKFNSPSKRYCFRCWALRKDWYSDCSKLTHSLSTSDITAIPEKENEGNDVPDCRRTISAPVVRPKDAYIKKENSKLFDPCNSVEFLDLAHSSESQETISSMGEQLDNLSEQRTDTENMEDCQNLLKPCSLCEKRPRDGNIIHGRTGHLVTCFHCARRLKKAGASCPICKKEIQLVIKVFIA
Target sequence (Q00987 whole entry, looked up): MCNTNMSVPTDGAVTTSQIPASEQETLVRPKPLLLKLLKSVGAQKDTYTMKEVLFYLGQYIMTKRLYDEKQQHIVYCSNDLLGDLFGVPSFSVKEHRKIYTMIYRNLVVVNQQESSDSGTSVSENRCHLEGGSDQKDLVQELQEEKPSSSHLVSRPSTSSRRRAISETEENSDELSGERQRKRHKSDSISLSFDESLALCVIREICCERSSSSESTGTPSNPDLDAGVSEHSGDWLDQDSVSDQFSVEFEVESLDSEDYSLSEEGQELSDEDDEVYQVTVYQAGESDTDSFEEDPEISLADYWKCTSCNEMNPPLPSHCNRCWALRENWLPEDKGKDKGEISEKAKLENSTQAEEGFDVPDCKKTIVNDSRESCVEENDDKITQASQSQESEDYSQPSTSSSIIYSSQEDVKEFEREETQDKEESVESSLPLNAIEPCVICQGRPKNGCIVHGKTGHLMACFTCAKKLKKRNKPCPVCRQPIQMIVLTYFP
CSC inhib = cancer stem cell viability inhibitors, primary screen, luminescence | cancer stem cell-like cells viability | inhibition, % at 7.5 µM | 300,000 compounds, 1.1% hits; in the data active means inhibition above about 75%; tested in HMLE shEcad cells
Beta cell apopt = inhibitors of cytokine-induced beta cell apoptosis, primary screen, luminescence; 300,000 compounds, 0.8% hits; INS-1E cytokine-induced death, ATP luminescence, 48 h; percent of positive-control rescue, neutral wells zero; protection from apoptosis, % (test concentration not listed);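 active means Every replicate reaches about 75%, or at least half do and their mean reaches it too, limit read from the data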;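 further: higher means more ATP so stronger rescue from cytokine killing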
MPTP block = mitochondrial permeability transition pore inhibitors, primary screen, biochemical, isolated mouse mitochondria, absorbance; Ca2+ swelling absorbance, 30 min; inhibition, % at 10 µM; 360,000 compounds, 1.4% hits; AID 602449, 2012;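 active means inhibition of 50% or more, scaled per plate between neutral and stimulator controls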
Gli-Sufu block = Gli-Sufu pathway antagonists, primary screen, luciferase luminescence, Sufu-KO-LIGHT cells, uHTS; Sufu-KO-LIGHT fibroblasts, Gli luciferase reporter luminescence; inhibition, % at 5 µM; 340,000 compounds, 0.74% hits;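 active means inhibition above about 55%, limit read from the data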
GRIN3A LBD mod = binders of NR3A ligand-binding domain, primary screen, biophysical, differential scanning fluorimetry, uHTS. Glutamate receptor ionotropic, NMDA 3A (GRIN3A) ligand-binding domain. NR3A LBD differential scanning fluorimetry, Tm shift; 0% = protein alone, 100% = glycine-bound protein. AID 1259313, 2017. 340,000 compounds, 2.5% hits. Tm shift relative to glycine control, % at 25 µM;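 active means melting temperature shift of at least 10% of the positive control shift, at one fixed dose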
Mdm2 MdmX conf = Mdm2-MdmX complex disruptors, retested hits, confirmation, luminescence, single concentration | shares compounds with Mdm2-MdmX inh | Mdm2-MdmX binding, luminescent assay | inhibition, % at 8 µM | 10,000 compounds, 55% hits | AID 489028, 2010; in the data active means inhibition above about 40%
Full FLuc ctr = full-length luciferase signal inhibition, confirmation, counter-screen for Mdm2/MdmX interaction inhibitor project, cell-based, single concentration, SaOS-2. SaOS-2 full-length luciferase counterscreen, luminescence. AID 504607, 2011. inhibition, % at 8 µM. 6,200 compounds, 77% hits. shares compounds with Mdm2-MdmX inh;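 active means mean inhibition at 8 µM reaching about 37%, which flags the compound as non-specific, limit read from the data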;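 further: p53-null SaOS-2 cells with luciferase driven by a doxycycline-inducible promoter; compound on cells about two nights before reading with doxycycline added after day one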
Each line names hits and unclear results; the compound was inactive in the other large screens (follow-up assays come after a bar, where shown). In the library only some 6.6% were active in any assay of this set; here they are far more common.

S=c1[nH]nc(-c2cc(-c3ccccc3)n[nH]2)n1/N=C/c1ccc(Cl)cc1	none
COc1ccc(NC(=O)c2cc3ccccc3oc2=O)cc1	none (no result: Mdm2-MdmX inh, CSC inhib, Beta cell apopt, Gli-Sufu block, GRIN3A LBD mod)
Cn1c(CN2CCN(C(=O)c3ccc(F)cc3)CC2)nc2cc([N+](=O)[O-])ccc21	none
COc1cccc(NC(=O)c2cc3c(=O)n4ccccc4nc3n(CC(C)C)c2=N)c1	Mdm2-MdmX inh 74 | Mdm2 MdmX conf 68 | Full FLuc ctr 41
Cc1cccc(C)c1C(O)c1ncc(-c2cccc(C(F)(F)F)c2)[nH]1 (centres undefined)	none (no result: Mdm2-MdmX inh, CSC inhib, Beta cell apopt, Gli-Sufu block, GRIN3A LBD mod)
Clc1ccc(OCCCNCc2ccccc2)c(Br)c1	Mdm2-MdmX inh 65 | Mdm2 MdmX conf inactive
CC(OC(=O)c1ccc2ncsc2c1)C(=O)Nc1cccc(Cl)c1 (centres undefined)	none (no result: CSC inhib)
COc1cccc(-c2nnc(SC(C(=O)c3c[nH]c4ccccc34)c3ccccc3)n2C)c1 (centres undefined)	Mdm2-MdmX inh 56 | Mdm2 MdmX conf inactive
COc1ccc(/C=N/NC(=O)CCn2c3ccccc3c3ccccc32)cc1O	Mdm2-MdmX inh 52.7 | Mdm2 MdmX conf 58.3 | Full FLuc ctr 60.3
COc1ccc(-n2c(/C=C3\C(=O)N(C)c4ccccc43)nc3ccccc3c2=O)cc1	Mdm2-MdmX inh 61 | Mdm2 MdmX conf inactive
Cc1ccc(C(=O)O/N=C(\N)c2ccc(Br)cc2)cc1C	Mdm2-MdmX inh 99 | Mdm2 MdmX conf 83 | Full FLuc ctr 116
CN(C(=O)c1cnccn1)c1c(N)n(Cc2ccccc2)c(=O)[nH]c1=O	none
CC(C)CNC(=O)COc1cccc(C(=O)NCc2ccccc2)c1	none
Cc1ccccc1Nc1c(-c2ccncc2)nc2ccc(Cl)cn12	Mdm2-MdmX inh 75 | Mdm2 MdmX conf 49 | Full FLuc ctr 71
CCc1cccc(N=c2c([N+](=O)[O-])nn(-c3ccc(Cl)cc3)n2O)c1	none (no result: CSC inhib)
C=CCn1c(C)c(/C=C/c2cc[n+](C)cc2)c2ccccc21	Mdm2-MdmX inh 64, Beta cell apopt 97 | Mdm2 MdmX conf 41 | Full FLuc ctr 69
CCOC(=O)c1c(NC(=O)c2cc(-c3cccc(O)c3)on2)sc(C(C)=O)c1C	Mdm2-MdmX inh 74.6 (no result: Beta cell apopt) | Mdm2 MdmX conf inactive
Cc1ccc(-c2cc(C(F)F)n3ncc(C(=O)N4CCc5ccccc54)c3n2)cc1	Mdm2-MdmX inh 60.8 | Mdm2 MdmX conf 64.2 | Full FLuc ctr 56.7
COc1cc(C(CCN2CCCCC2)c2c(OC)cc(OC)c3c(-c4ccccc4)cc(=O)oc23)cc(OC)c1OC (centres undefined)	Mdm2-MdmX inh 65 | Mdm2 MdmX conf inactive
CCOc1ccccc1C1c2[nH]c3ccccc3c2C[C@H]2C(=O)N(C3CCN(Cc4ccccc4)CC3)CC(=O)N12 (some centres undefined)	Mdm2-MdmX inh 61.9 | Mdm2 MdmX conf 51.3 | Full FLuc ctr 66.8
COCc1ccc(C(=O)N2CCCC(N3CCN(c4ccccc4C)CC3)C2)s1 (centres undefined)	none
CCOC(=O)C1(CCOC)CCN(Cc2nc(C(C)C)cs2)CC1	none
C[C@H](CO)N1C[C@H](C)[C@@H](CN(C)C(=O)Nc2ccccc2)Oc2ccc(NC(=O)Cn3cnnn3)cc2C1=O	none (no result: CSC inhib)
CC1(C)CC2CC(C)(CN2C(=O)COC(=O)c2ccc(NC(=O)CC#N)cc2)C1 (centres undefined)	none
Oc1ccc(N=Nc2ccc3c(c2)OCCO3)c2cccnc12	Mdm2-MdmX inh 77 (no result: CSC inhib, Beta cell apopt, Gli-Sufu block) | Mdm2 MdmX conf 89 | Full FLuc ctr 53
